# From PMC4336329 (PLoS ONE, 2015)
# In all, about 310,000 compounds went through this assay and about 14,000 (4.5%) showed an effect of 50% or more. Effects have a minus sign here. For the sample, strong results were picked, then their nearest neighbours and some compounds at random.
# Target: human ether-à-go-go-related gene (hERG) potassium channel (human, UniProt Q12809)
# Experiment: primary screen, population patch clamp on CHO cells stably expressing hERG; higher = less effect of the substance
# 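Also: peak tail current of the secondary pulse compared with the same well before compound.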
# Sequence of human ether-à-go-go-related gene (hERG) potassium channel (Q12809 whole entry, looked up): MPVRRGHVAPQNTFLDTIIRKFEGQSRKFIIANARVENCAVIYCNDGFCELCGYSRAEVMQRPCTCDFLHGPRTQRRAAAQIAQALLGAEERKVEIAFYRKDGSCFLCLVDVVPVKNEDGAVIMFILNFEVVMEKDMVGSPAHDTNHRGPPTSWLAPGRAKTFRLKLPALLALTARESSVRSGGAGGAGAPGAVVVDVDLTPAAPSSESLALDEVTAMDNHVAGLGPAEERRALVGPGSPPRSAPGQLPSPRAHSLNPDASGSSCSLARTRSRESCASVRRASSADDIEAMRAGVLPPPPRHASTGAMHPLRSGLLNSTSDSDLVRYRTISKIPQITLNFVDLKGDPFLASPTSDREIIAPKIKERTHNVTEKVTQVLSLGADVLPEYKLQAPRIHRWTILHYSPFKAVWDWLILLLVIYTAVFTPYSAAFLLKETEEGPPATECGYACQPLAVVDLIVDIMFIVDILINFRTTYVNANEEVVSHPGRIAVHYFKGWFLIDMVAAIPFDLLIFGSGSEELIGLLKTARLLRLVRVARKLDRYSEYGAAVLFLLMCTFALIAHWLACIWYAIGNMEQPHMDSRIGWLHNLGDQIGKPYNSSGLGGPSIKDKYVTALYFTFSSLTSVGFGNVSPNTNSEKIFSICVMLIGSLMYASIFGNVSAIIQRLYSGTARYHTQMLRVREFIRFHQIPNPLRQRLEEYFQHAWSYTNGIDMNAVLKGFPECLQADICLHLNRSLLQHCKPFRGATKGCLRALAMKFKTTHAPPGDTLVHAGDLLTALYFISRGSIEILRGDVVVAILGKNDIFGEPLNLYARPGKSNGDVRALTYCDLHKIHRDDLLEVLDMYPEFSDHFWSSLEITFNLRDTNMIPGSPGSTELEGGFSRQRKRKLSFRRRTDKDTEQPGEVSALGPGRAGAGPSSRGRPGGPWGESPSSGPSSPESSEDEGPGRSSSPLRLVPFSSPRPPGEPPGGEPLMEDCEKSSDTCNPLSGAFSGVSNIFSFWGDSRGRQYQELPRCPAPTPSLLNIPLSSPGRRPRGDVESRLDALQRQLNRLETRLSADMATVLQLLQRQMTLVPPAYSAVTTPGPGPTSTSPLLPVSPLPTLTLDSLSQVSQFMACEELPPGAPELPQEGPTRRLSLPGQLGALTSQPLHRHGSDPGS
row,Structure (SMILES),"hERG current change (%, negative = inhibition) at 10uM [%]"
1,O=C(CCc1ccccc1)Nc1nccs1,14.9
2,NC(=O)CSc1nnc(NC(=O)C2CC(=O)N(c3ccc(F)cc3)C2)s1 (stereo not drawn),26.1
3,CCCCc1nc2ccccc2c(NC(=O)CN(CC)CC)c1CCC.O=C(O)C(=O)O,-26.8
4,COc1ccc(C2c3ccc4ccccc4c3Oc3ncn(CCN(C)C)c(=N)c32)cc1 (stereo not drawn),-77.2
5,O=C(CN1CCN(Cc2ccc(Cl)cc2)CC1)N1CCc2ccccc21,-67.5
6,Cc1ccc(NC(=O)NCc2ccc3c(c2)OCO3)cc1,5.69
7,CC(=O)c1ccc(-n2cc(C#N)c(=O)[nH]c2=O)cc1,18.9
8,Cc1ccc(C(=O)N2CCN(C(=O)c3ccccc3)C2c2ccc(N(C)C)cc2)cc1 (stereo not drawn),-50.8
9,CS(=O)(=O)Nc1ccc(C(=O)NCc2ccco2)cc1,0.221
10,COc1ccc(C2c3ccc(O)cc3Oc3ncn(Cc4ccco4)c(=N)c32)cc1 (stereo not drawn),-71.9
11,CC(C)Cc1nnc(NC(=O)CCC(=O)N2CCN(c3ccccc3F)CC2)s1,17
12,Cc1nc2ccccc2n1CCN1CCOCC1.Cl,23.3
13,Cc1ccc2nc(NC(=O)CSc3nc(=O)n(CCN(C)C)c4c3CCCC4)sc2c1,-50.2
14,O=C(NN1C(=O)c2ccccc2NC1c1ccoc1)c1ccc([N+](=O)[O-])cc1 (stereo not drawn),-41.8
15,O=C(CN1CCc2ccccc2C1)Nc1ccc(OC(F)(F)F)cc1,-6.92
16,O=C(CCc1nnc2ccc(NCc3ccco3)nn12)N1CCN(c2ccc(F)cc2)CC1,-46.7
17,CCOc1ccccc1N1CCN(Cc2ccc(OC)c(OC)c2OC)CC1,-51.9
18,C=CCN1C(=O)N/C(=C/c2ccc(C)o2)C1=O,9.15
19,Cc1cc(C(=O)N/N=C/c2cc([N+](=O)[O-])ccc2O)c2ccccc2n1,6.35
20,CNC(=O)COC(=O)c1ccccc1NC(=O)c1ccco1,-52.1
21,CCc1cc2ccc(C)cc2nc1SCC(=O)NNC(=O)c1ccco1,12

row,Structure (SMILES),"hERG current change (%, negative = inhibition) at 10uM [%]"
1,O=S(=O)(NC1CCSc2ccccc21)c1ccc(Cl)nc1 (stereo not drawn),-18.1
2,O=C(NC1CCN(C(=S)Nc2ccccc2Cl)CC1)C1CCCCC1,14
3,CN(C)CCNC(=O)/C(=C/c1cccc([N+](=O)[O-])c1)NC(=O)c1ccccc1,-66.9
4,O=S(=O)(c1ccc(Cl)nc1)N1CCCCC1,-1.17
5,Cc1cccc(-c2nc(CN3CCCC(C(=O)NC4CCCC4)C3)c(C)o2)c1 (stereo not drawn),-76.3
6,Nc1cc(=O)[nH]c(SCC(=O)NC2CCCc3ccccc32)n1 (stereo not drawn),0.0692
7,O=C(Nc1ccc(F)cc1F)c1ccc2c(c1)OCCO2,15.4
8,Cc1ccc(C)c(OCC(=O)N(Cc2nnc(-c3ccccc3Cl)o2)C2CC2)c1,-20.9
9,COc1cccc(NC(=O)Nc2c(C)n(C)n(-c3ccccc3)c2=O)c1,3.91
10,Cc1c(C#N)c2ncnc(N)c2n1-c1ccccc1,5.64
11,O=C(O)c1cc([N+](=O)[O-])c(NCc2cccnc2)c([N+](=O)[O-])c1,9.52
12,CCc1oc(C(=O)OC)cc1CSC(=N)N.Cl,12
13,C#CCNC(=O)C1=C[C@@H](c2ccc(Br)cc2)C[C@@H](OCc2ccc(CO)cc2)O1,16.6
14,CCOC(=O)[C@H]1[C@H]2COc3ccc(OC)cc3[C@@H]2N2C(=O)CN(Cc3ccc(F)cc3)C(=O)[C@@]12C,-26.5
15,CCCSc1nnc2nc3c(nn12)c1ccccc1n3C,-49.7
16,Cc1cc(=O)oc(C)c1C(=O)NCCCN1CCN(c2ccccc2F)CC1,-40.4
17,COc1cc(OC)c(S(=O)(=O)NC(C)C)cc1S(=O)(=O)NC(C)C,2.64
18,COc1cc2c(cc1OC)CN(c1ccc([N+](=O)[O-])c(C(F)(F)F)c1)CC2,-8.39
19,Cc1sc2ncnc(N3CCC(C(=O)NNC(=O)COc4cccc(C(F)(F)F)c4)CC3)c2c1C,-40
20,O=C(NC1CC1)C1=C[C@H](c2ccccc2)C[C@H](OCc2ccc(CO)cc2)O1,-19.9
21,CCN(CC)CCn1c2c(c(SCC(=O)Nc3nc(C)cs3)nc1=O)CCC2,-48.7

row,Structure (SMILES),"hERG current change (%, negative = inhibition) at 10uM [%]"
1,Cc1cc(C(=O)Nc2ccccc2Cl)c2ccccc2n1,-2.16
2,O=C(CCCN1C(=O)c2ccccc2C1=O)NCCc1ccc(OC(F)F)cc1,-65.3
3,CC(/C=C/C=C/c1ccccc1)=N/NC(=O)c1ccc2c(c1)OCCO2,7.79
4,CC(C)(O)C#Cc1ccc(CN2CCC(CO)(CCc3ccccc3)CC2)cc1,-39.8
5,COc1ccc(NC(=O)CCC(=O)c2ccc(C(C)C)cc2)cc1,27.7
6,O=C(c1ccc(Cl)c(Cl)c1)N1CCC(=O)N(C(CO)Cc2ccccc2)CC1 (stereo not drawn),5.42
7,Cn1c(SCc2ccc(Cl)cc2)nnc1-c1ccc2nonc2c1,0.685
8,CCC(=NC1CCN(Cc2ccccc2)CC1)c1c(O)[nH]c(=O)[nH]c1=O,-52.4
9,COc1cccc(NC(=O)NNS(=O)(=O)c2ccc(OC)cc2OC)c1,-3
10,COc1ccccc1OCCC(=O)OCC(=O)Nc1cc(S(=O)(=O)N(C)C)ccc1Cl,-6.26
11,O=C(COc1ccc(S(=O)(=O)N2CCCCC2)cc1)NCc1cccnc1,3.06
12,O=c1c2ccccc2nnn1CSc1nnc(-c2cccnc2)n1-c1ccccc1F,11.5
13,Cc1ccc(NC(=O)CSc2nnc(C3COc4ccccc4O3)o2)c(Cl)c1 (stereo not drawn),12.5
14,COc1ccc(CCN(C)C(=O)Cc2ccc(-c3ccccc3)cc2)cc1OC,-0.187
15,COc1ccc(N2C(=O)CC(N3CCN(c4ccc(C(=O)c5cccnc5)cc4)CC3)C2=O)cc1 (stereo not drawn),-48.2
16,CCN(CC)S(=O)(=O)c1ccc(C(=O)NCC2(N3CCOCC3)CCCCC2)cc1,-67.3
17,COc1ccc(Cn2cnc3c(N)c(C)c(C)cc32)cc1,5.13
18,COc1ccc(S(=O)(=O)NCc2cccnc2)cc1C,17.1
19,O=C(N/N=C/c1cccs1)c1ccco1,11.8
20,CN1CCN(Cc2nc3cc(NC(=O)COc4ccc([N+](=O)[O-])cc4)ccc3n2C)CC1,9.29
21,Cc1cc(OCC(=O)N2C[C@H]3C[C@@H](C2)c2cccc(=O)n2C3)c2c(C)cc(=O)oc2c1,10.3

row,Structure (SMILES),"hERG current change (%, negative = inhibition) at 10uM [%]"
1,Cc1ccc(/C=N/N2CCN(c3ccccn3)CC2)cc1,2.68
2,O=C(OCC(=O)N1CCCc2ccccc21)c1cc(Br)ccc1O,12.4
3,O=C(Nc1cc(Cl)ccc1N1CCCC1)C1=NN(c2ccccc2)C(=O)CC1,-16.9
4,Cc1[nH]c(-c2ccc(F)cc2)cc1C(=O)N1CCN(c2ccccc2F)CC1,-70.3
5,COc1cccc(CN2CCC(C(=O)N3CCC(C)CC3)CC2)c1.O=C(O)C(=O)O,-11
6,COc1ccc2cc(C(=O)C3CCCN(Cc4ccccn4)C3)ccc2c1 (stereo not drawn),-66.2
7,CCN(CC)c1ccccc1,12.7
8,Cc1ccc(-c2cc(C(=O)NCCc3ccccn3)c3ccccc3n2)c(C)c1,-51.1
9,COc1cc(NC(=O)C23CC4CC(C2)CC(n2cnc([N+](=O)[O-])n2)(C4)C3)cc(OC)c1,-66.7
10,COc1ccccc1NC(=O)CN1CCC(c2nc3ccc(C)cc3[nH]2)CC1,-57.7
11,O=C(CSc1ncnc2ccccc12)Nc1cc(S(=O)(=O)N2CCCCC2)ccc1Cl,14.4
12,Cc1ccccc1CNC(=O)CCC(=O)N1CCOc2ccc(Cl)cc21,-24.2
13,C1CCN(Cc2nnnn2C2CCCC2)CC1,11.4
14,Cc1ccc(NC(=S)NNC(=O)c2ccc(N3CCOCC3)c([N+](=O)[O-])c2)cc1Cl,6.24
15,Cc1ccc(C(=O)N/C(=C\c2ccc(-c3ccc(Br)cc3)o2)C(=O)NC2CCS(=O)(=O)C2)cc1 (stereo not drawn),-5.68
16,COc1cc(NC(=O)c2c(F)c(F)c(OC)c(F)c2F)ccc1NC(=O)c1cccs1,11.2
17,CCOCCn1c(CN2CCN(C(=O)c3ccco3)CC2)nc2c1c(=O)n(C)c(=O)n2C,-3.37
18,O=C(NCc1ccco1)c1cc(-c2cccs2)nc2ccccc12,-1.68
